Data: PubChem BioAssay AID1117319 (Southern Research Institute, 2015)
Where “and” joins values, the source holds several entries; their conditions need not be identical. Equal entries are not always repeated. Hit rate of the full screen: of about 260,000 compounds, about 1,500 (0.58%) were called active. Roughly 5% stayed inconclusive and do not appear here.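 Rule for the calls: active = inhibition above a set limit at one or more doses, reproduced on every date tested; inconclusive = results disagree between test dates, or hit never tested in dose response; inactive = the rest.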 The list is a sample of the results. Potency and affinity values are given separately.

Target: Virion infectivity factor (Human immunodeficiency virus type 1 group M subtype B (isolate BH10)) + Virion infectivity factor (Human immunodeficiency virus type 1 group M subtype B (isolate BRU/LAI)) + Virion infectivity factor (Human immunodeficiency virus type 1 group M subtype B (isolate PCV12)) + Virion infectivity factor (Human immunodeficiency virus type 1 group M subtype B (isolate HXB2)) + DNA dC->dU-editing enzyme APOBEC-3G (Homo sapiens) (UniProt P69720+P69721+P69722+P69723+Q9HC16)
Test: HIV-1 Vif–A3G interaction blockers – biochemical, TR-FRET, GST-Vif 1-94, biotin-A3G peptide, dose response retest, primary screen (AID 1117319);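 note: Vif residues 1-94 fused to GST binding biotinylated APOBEC3G peptide 110-148; 0% = full assay without inhibitor and 100% = GST in place of GST-Vif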
Details: TR-FRET GST-Vif / biotin-A3G peptide binding; stronger effect = higher value

inhibition, inactive:
O=C(CN1CCN(c2ccccc2)CC1)c1c[nH]c2ccccc12 -7.04%
COc1cccc(/C=C2\Oc3cc(OC(=O)N4CCOCC4)ccc3C2=O)c1 0.99%
O=C(CN(CCO)Cc1ccccc1)N1CCN(S(=O)(=O)c2ccccc2)CC1 0.45%
C/C=C/c1ccc(OCCCn2cncn2)c(OC)c1 -2.59%
COC(=O)C1=C(C)NC(C)=C(C(=O)OC)C1c1cc2cc(C)ccc2[nH]c1=O -2.33%
COc1ccc(C2C(C#N)=C(N)Oc3c2ccc2cccnc32)cc1OC (configuration not stated) 18.2%
Cc1ccc(C(=O)Nc2ccc3[nH]c(=O)[nH]c3c2)c(C)c1 -1.2%
C=CCn1c(SCc2nc3ccccc3[nH]2)nnc1-c1cccc(OC)c1 7.4%
Cc1nc2ccc(S(=O)(=O)NCC(=O)NCCN3CCCCCC3)cc2s1 -0.42%
CSc1nc(N2CCOCC2)c2c3c(sc2n1)CCCC3 2.91%
Cc1nc(N2CCOCC2)c2c3c(sc2n1)CCC3 -7.05%
C=CCN(C(=O)c1csnn1)C(C(=O)NC(C)(C)C)c1ccncc1 (configuration not stated) 8.31%
O=C(c1ccc(CNS(=O)(=O)c2ccccc2)cc1)N1CCN(c2ccccn2)CC1 5.22%
Oc1[nH]c2ccccc2c1N=Nc1ccc(F)cc1 -2.74%
Oc1ccc2ccccc2c1N=Nc1ccc(F)cc1 7.15% and 5.32%
CCOC(=O)CC(NC(=O)c1cccs1)c1ccc(C)cc1 (configuration not stated) -0.96%
CCCCOc1ccccc1C1NC(=O)CCC1[N+](=O)[O-] (configuration not stated) -4.07%
O=C(N/N=C/C=C\c1ccco1)c1cccs1 2.49%
O=C(Cc1cccs1)N/N=C/C=C/c1ccccc1 4.16%
COc1ccccc1/C=C/C=N/NC(=O)Cc1cccs1 -10.6%
O=C(CNC(=O)c1cccs1)N/N=C/c1ccco1 10.8%
O=C(c1ccncc1)N1N=C(C2CC2)CC1(O)C(F)(F)F (configuration not stated) -2.38%
CCOC(=O)c1c(C)oc(=O)c(CC)c1O -0.93%
Cc1ccc(S(=O)(=O)N2C[C@H]3C(=O)C[C@@H](c4ccc(Cl)cc4)N(S(=O)(=O)c4ccccc4C)[C@H]3C[C@H]2c2ccccc2)cc1 -0.22%
O=C(CSCc1c(Cl)cccc1Cl)NN=C1CCCC1 15.1%
CCOC(=O)C1CCCN(c2c(NCC3CCCN3CC)c(=O)c2=O)C1 (configuration not stated) 1.77%
CC(=O)N1Cc2ccccc2CC1C(=O)NCc1ccccc1F (configuration not stated) 0.3%
